Active and inactive are the calls of the source.
How the values were obtained:
[1] = tested on: PRMT1 (protein arginine N-methyltransferase 1); assay: small molecules binding arginine methyltransferase PRMT1 – biochemical, small-molecule microarray, 635 nm fluorescence, primary screen (AID 1088); details: higher = more signal;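 also: binding of Prmt1 protein to compounds spotted on small-molecule microarray slides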
[2] = growth effects on S. cerevisiae YJM789 – YJM789 clinical isolate, OD600, 24 h, basal, primary screen (AID 1089); details: higher = more signal, called active from +8 up or from −8 down;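 also: growth of clinical yeast isolate S. cerevisiae YJM 789 seeded 1000 cells per well; test concentration not given here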
[3] = S. pombe growth modifiers, basal conditions – strain 972, OD600, 24 h, no modulator, primary screen (AID 1090);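 also: basal condition with compound alone and no growth modifier present; test concentration not given here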; details: S. pombe 972 growth, higher = more signal, called active from +8 up or from −8 down
[4] = budding yeast growth modifiers under rapamycin – strain BY4716, OD600, 96 h, primary screen (AID 1091); also: test concentration not given here; details: S. cerevisiae BY4716 + rapamycin, higher = more signal, called active from +8 up or from −8 down
[5] = target: Torsin-1A-interacting protein 2 (Homo sapiens) (UniProt Q8NFQ8); assay: small molecules binding lysate-expressed LULL1 – cell lysate, human LULL1 lysate, 635/667 nm fluorescence, primary screen (AID 1092); details: small-molecule microarray, hLULL1 lysate binding, 635 nm fluorescence; higher = more signal;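 also: probe is lysate of COS7 cells overexpressing human LULL1; score merges per-feature 667 nm fluorescence with signal-to-noise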
Chain of Torsin-1A-interacting protein 2 (Homo sapiens) (Q8NFQ8 whole entry, looked up): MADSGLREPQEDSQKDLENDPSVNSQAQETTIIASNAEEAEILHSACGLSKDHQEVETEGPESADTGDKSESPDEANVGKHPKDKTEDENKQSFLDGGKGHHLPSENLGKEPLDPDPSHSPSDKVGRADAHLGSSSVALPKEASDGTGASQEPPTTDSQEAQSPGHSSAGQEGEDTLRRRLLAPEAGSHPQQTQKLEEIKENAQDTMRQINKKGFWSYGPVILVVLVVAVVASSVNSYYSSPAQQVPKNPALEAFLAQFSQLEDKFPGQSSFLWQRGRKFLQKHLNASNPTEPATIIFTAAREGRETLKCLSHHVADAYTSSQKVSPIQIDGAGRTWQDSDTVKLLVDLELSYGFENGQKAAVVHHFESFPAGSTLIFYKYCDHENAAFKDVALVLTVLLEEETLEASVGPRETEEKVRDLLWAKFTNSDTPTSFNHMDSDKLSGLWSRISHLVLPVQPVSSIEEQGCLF

[6] = optical density change of DRC41 E. coli – strain DRC41, OD650, 24 h, E. coli filamentation project, primary screen (AID 1093);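 also: MC1000 strain lacking acrAB efflux and sulA so SOS filamentation is blocked; test concentration not given here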; details: E. coli DRC41 growth, higher = more signal, called active from +8 up or from −8 down
[7] = probe aLefty2 binding to arrayed compounds – biochemical, biotinylated probe, 635/667 nm fluorescence, primary screen (AID 1094); details: small-molecule microarray, higher = more signal;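 also: score merges spot fluorescence near 667 nm with spot signal-to-noise ratio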
[8] = tested on: Noggin (protein binding on small-molecule microarray); assay: small molecules binding Noggin protein – biochemical, 635/667 nm fluorescence, primary screen (AID 1095); details: 635 nm fluorescence, higher = more signal;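 also: score merges 667 nm feature fluorescence with signal to noise over triplicate slides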
[9] = target: Neurogenic locus notch homolog protein 3 (Homo sapiens) (UniProt Q9UM47); assay: small molecules binding NOTCH3 protein – biochemical, 635/667 nm fluorescence, primary screen (AID 1096); details: small-molecule microarray, 635 nm fluorescence, higher = more signal
Chain of Neurogenic locus notch homolog protein 3 (Homo sapiens) (Q9UM47 whole entry, looked up): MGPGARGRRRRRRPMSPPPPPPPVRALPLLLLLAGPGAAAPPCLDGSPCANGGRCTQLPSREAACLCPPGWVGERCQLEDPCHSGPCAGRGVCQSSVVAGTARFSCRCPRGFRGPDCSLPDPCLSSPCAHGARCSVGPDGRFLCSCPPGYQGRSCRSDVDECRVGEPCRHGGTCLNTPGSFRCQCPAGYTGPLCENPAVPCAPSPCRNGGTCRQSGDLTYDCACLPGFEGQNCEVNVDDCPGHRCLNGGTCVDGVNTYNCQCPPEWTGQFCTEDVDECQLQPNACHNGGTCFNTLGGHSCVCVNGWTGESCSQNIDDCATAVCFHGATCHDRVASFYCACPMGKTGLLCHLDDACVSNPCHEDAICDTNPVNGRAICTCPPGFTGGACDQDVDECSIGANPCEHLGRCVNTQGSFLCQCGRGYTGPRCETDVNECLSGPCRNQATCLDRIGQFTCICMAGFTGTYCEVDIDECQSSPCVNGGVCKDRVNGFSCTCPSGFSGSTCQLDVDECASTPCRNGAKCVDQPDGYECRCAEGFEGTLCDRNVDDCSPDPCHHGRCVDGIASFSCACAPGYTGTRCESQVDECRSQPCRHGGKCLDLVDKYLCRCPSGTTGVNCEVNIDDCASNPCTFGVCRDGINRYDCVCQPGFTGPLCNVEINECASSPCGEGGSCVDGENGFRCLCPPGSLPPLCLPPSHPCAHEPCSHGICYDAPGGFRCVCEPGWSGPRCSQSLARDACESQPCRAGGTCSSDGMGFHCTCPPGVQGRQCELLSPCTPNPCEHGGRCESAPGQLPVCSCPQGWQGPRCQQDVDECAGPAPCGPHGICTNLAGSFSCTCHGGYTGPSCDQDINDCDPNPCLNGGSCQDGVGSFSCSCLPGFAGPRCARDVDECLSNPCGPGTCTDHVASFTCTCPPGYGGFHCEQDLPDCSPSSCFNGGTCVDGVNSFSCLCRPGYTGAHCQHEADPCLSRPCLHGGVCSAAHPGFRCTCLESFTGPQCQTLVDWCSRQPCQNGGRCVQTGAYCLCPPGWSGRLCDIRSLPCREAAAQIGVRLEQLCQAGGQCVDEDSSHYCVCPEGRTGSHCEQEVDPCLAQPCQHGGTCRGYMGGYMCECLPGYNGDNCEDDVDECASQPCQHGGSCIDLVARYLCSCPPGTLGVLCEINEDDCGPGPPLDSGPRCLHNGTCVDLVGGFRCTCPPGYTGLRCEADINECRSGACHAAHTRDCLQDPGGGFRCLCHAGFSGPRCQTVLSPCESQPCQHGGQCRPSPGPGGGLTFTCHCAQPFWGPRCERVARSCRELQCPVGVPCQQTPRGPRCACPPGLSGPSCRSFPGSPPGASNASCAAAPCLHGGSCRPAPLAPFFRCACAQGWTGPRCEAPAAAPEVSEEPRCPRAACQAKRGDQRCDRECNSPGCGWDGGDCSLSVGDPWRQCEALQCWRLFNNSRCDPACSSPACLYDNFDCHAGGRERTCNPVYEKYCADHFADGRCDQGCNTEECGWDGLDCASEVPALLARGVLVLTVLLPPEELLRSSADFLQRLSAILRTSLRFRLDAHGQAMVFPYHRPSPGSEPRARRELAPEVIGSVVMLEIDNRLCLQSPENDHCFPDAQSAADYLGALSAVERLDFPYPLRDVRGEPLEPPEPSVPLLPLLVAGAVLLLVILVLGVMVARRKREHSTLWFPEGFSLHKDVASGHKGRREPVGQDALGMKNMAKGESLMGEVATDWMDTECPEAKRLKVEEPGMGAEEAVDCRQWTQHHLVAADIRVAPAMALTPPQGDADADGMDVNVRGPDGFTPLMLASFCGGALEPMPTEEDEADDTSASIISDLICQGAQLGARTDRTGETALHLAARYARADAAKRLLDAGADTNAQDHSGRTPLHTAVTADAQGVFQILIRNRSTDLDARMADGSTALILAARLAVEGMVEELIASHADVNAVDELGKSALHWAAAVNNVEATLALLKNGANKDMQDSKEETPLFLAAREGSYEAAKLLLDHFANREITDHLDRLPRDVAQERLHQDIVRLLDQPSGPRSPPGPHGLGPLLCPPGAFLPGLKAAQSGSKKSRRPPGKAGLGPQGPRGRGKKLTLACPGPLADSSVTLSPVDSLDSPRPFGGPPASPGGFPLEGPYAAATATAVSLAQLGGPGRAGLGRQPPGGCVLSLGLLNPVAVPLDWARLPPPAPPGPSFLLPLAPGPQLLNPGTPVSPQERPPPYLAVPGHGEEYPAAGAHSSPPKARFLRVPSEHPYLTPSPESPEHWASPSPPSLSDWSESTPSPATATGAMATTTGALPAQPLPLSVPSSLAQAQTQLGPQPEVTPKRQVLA

[10] = probe aEGFR binding to arrayed compounds – biochemical, biotinylated probe, 635/667 nm fluorescence, primary screen (AID 1097); details: small-molecule microarray, higher = more signal;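 also: probe is a biotinylated anti-EGFR antibody binding compounds printed on slides; score combines fluorescence near 667 nm and signal to noise of each spot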
[11] = tested on: Plasmodium falciparum Sir2 (PF13_0152, Sir2A); assay: Plasmodium falciparum Sir2A binding compounds – biochemical, small-molecule microarray, 635 nm fluorescence, primary screen (AID 1098); details: fluorescence 635 nm, higher = more signal;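 also: score merges spot fluorescence intensity with its signal-to-noise ratio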
[12] = probe aDKK1 binding to arrayed compounds – biochemical, biotinylated probe, 635/667 nm fluorescence, primary screen (AID 1099); details: small-molecule microarray, higher = more signal;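 also: score merges 667nm spot fluorescence with signal to noise across triplicate slides; reference of the scale not given here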
[13] = probe aCHRDL2 binding to arrayed compounds – biochemical, biotinylated probe, 635/667 nm fluorescence, primary screen (AID 1100); details: small-molecule microarray, higher = more signal
[14] = change in splice reporter luminescence, either direction, cell-based, HEK293, spliceosome inhibition project, primary screen (AID 1101); details: HEK293 splicing luciferase reporter, 24 h, higher = more signal, called active from +8 up or from −8 down;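 also: HEK293 cells carrying a splicing-competent luciferase reporter gene; test concentration not given here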
[15] = target: Fibroblast growth factor 10 (Homo sapiens) (UniProt O15520); assay: compounds binding fibroblast growth factor 10 – biochemical, small-molecule microarray, 635 nm fluorescence, primary screen (AID 1102); details: FGF10 binding, fluorescence 635 nm, higher = more signal
Chain of Fibroblast growth factor 10 (Homo sapiens) (O15520 whole entry, looked up): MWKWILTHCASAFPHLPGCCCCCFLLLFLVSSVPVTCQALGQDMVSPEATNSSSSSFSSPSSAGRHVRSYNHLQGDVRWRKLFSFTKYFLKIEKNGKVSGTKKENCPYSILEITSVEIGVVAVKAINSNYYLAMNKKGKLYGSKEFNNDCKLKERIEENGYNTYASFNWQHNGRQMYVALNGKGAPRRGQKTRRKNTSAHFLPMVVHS

[16] = tested on: glycogen synthase kinase-3 (GSK3A per assay name; protocol says GSK3B); assay: compounds binding glycogen synthase kinase-3 – biochemical, small-molecule microarray, 635 nm fluorescence, GSK3A, primary screen (AID 1103); details: fluorescence 635 nm, higher = more signal; also: the record names both GSK3A and GSK3B
[17] = target: Epidermal growth factor receptor (Homo sapiens) (UniProt P00533); assay: compounds binding epidermal growth factor receptor – biochemical, small-molecule microarray, 635 nm fluorescence, primary screen (AID 1104); details: EGFR binding, higher = more signal;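 also: score merges 667 nm emission intensity with spot signal to noise over triplicate slides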
Chain of Epidermal growth factor receptor (Homo sapiens) (P00533 whole entry, looked up): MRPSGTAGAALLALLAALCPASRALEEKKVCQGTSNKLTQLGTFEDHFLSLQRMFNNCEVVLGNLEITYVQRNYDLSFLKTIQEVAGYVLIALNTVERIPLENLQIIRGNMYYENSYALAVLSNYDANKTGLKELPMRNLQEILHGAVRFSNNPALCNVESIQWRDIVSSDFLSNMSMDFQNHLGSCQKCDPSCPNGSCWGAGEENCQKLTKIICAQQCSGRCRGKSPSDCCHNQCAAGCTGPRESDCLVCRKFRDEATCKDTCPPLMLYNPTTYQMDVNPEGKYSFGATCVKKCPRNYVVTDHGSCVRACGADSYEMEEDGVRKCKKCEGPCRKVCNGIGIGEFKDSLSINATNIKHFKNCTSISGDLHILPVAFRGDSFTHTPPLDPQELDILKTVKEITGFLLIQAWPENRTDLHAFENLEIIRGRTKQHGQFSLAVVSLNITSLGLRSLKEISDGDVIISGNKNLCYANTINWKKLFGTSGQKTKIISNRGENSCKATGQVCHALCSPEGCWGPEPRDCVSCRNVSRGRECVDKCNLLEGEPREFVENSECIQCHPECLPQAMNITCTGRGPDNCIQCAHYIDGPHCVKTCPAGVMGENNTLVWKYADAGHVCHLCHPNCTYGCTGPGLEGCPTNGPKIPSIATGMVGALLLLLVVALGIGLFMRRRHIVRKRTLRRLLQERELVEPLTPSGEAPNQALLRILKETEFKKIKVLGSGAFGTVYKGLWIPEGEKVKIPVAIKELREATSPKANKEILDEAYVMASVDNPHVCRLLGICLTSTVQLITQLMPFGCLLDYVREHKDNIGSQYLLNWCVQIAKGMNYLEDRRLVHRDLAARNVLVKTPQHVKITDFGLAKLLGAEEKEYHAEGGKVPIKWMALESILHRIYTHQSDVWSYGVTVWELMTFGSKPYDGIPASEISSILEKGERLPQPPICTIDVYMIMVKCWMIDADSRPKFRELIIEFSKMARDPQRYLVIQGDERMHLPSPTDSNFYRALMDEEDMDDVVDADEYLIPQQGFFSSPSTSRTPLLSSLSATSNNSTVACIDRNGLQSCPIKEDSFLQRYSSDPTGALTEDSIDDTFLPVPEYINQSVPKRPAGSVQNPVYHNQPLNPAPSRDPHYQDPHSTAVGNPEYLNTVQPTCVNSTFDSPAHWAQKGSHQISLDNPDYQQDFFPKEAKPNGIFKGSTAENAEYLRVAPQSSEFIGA

[18] = target: Follistatin-related protein 3 (Homo sapiens) (UniProt O95633); assay: compounds binding follistatin-related protein 3 – biochemical, small-molecule microarray, 635 nm fluorescence, primary screen (AID 1105); details: FSTL3 binding, higher = more signal;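 also: score merges emission near 667 nm and signal to noise per printed spot across three slides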
Chain of Follistatin-related protein 3 (Homo sapiens) (O95633 whole entry, looked up): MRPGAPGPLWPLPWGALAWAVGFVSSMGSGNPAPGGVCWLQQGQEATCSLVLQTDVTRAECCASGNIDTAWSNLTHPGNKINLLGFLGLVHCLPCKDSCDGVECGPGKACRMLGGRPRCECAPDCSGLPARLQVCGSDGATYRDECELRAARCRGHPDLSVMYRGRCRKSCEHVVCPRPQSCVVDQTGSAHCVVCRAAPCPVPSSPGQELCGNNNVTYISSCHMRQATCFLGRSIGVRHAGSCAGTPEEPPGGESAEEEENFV

[19] = target: Dickkopf-related protein 1 (Homo sapiens) (UniProt O94907); assay: small molecules binding DKK1 protein – biochemical, small-molecule microarray, 635 nm fluorescence scan, primary screen (AID 1106); details: higher = more signal;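 also: score merges emission near 667 nm with signal to noise over three replicate slides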
Chain of Dickkopf-related protein 1 (Homo sapiens) (O94907 whole entry, looked up): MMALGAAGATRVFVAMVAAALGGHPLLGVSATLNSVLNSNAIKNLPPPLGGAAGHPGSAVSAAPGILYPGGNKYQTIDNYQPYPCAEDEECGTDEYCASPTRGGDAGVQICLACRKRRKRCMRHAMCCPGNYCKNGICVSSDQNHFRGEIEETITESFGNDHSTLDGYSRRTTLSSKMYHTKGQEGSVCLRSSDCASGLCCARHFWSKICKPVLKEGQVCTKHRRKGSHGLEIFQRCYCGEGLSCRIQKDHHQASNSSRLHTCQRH

[20] = tested on: Inhibin beta A chain (activin A); assay: small molecules binding activin A – biochemical, small-molecule microarray, 635 nm fluorescence scan, primary screen (AID 1107); details: INHBA, higher = more signal;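 also: mouse activin A protein probed at 4.33 µg/mL on printed slides; score merges bound-protein fluorescence near 667 nm with spot signal-to-noise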

| Structure (SMILES) | composite z-score [1] | z-score [2] | z-score [3] | z-score [4] | composite z-score [5] | z-score [6] | composite z-score [7] | composite z-score [8] | composite z-score [9] | composite z-score [10] | composite z-score [11] | composite z-score [12] | composite z-score [13] | z-score [14] | composite z-score [15] | composite z-score [16] | composite z-score [17] | composite z-score [18] | composite z-score [19] | composite z-score [20] |
| --- | --- | --- | --- | --- | --- | --- | --- | --- | --- | --- | --- | --- | --- | --- | --- | --- | --- | --- | --- | --- |
| COCCCNC(=O)[C@@]1(Sc2ccc(C)cc2)CC(=O)N(Cc2ccccc2Cl)[C@@H]1c1ccc(CO)cc1I | -0.76 | -0.89 (inactive) | -2.01 (inactive) | 0.0449 (inactive) | 1.04 | 0.668 (inactive) | -0.0654 | -0.691 | -0.318 | -0.249 | 0.515 | 0.0057 | 0.791 | -0.529 (inactive) | -0.668 | -1.05 | -1.29 | -0.491 | -1.12 | 0.45 |
| COCC1C2CC[C@H]3C(OCc4ccc(OC)cc4)OC[C@]4(C)[C@H]3C2=C(CN4C(=O)OC(C)(C)C)[C@H](C)C1COC (stereo not given in full) | 1.57 | -1.23 (inactive) | -1.18 (inactive) | -0.444 (inactive) | 3.78 | -1.22 (inactive) | 0.0359 | 0.372 | 1.05 | -0.0656 | 0.852 | 0.319 | 0.482 | -1.98 (inactive) | 1.11 | 1.32 | 0.418 | 1.16 | 0.207 | 0.752 |
| CC(C)CCC[C@@H](C)[C@H]1CC[C@@]2(C)C3=C(CC[C@]12C)[C@@]1(C)CC[C@H](OC(=O)c2ccccc2)C(C)(C)C1CC3 (stereo not given in full) | -0.0528 | -1.9 (inactive) | -0.547 (inactive) | -0.568 (inactive) | -0.11 | 1.59 (inactive) | -0.193 | 0.559 | 0.316 | -0.0828 | 0.238 | -0.279 | -0.501 | -1.54 (inactive) | 0.155 | 0.21 | 0.375 | 0.429 | 0.61 | -0.0754 |
| O=C1O[C@H](c2ccccc2)[C@H](c2ccccc2)N2[C@H]1[C@@H](C(=O)N1CCCCCCC1)[C@]1(C(=O)Nc3ccc(C#CC4(O)CCCCCC4)cc31)[C@H]2c1ccccc1OCCO | 1.54 | 1.56 (inactive) | 0.462 (inactive) | 3.41 (inactive) | 5.1 | 1.04 (inactive) | 1.91 | 2.38 | 1.03 | 1.51 | 2.09 | 3.17 | 1.7 | -0.0867 (inactive) | 1.56 | 1.48 | 1.96 | 1.77 | 2.77 | 1.69 |
| O=C1C2C=CC(C(O)c3ccc4c(c3)OCO4)N(Nc3ccccc3)C2C(=O)N1c1ccccc1 (stereo not given) | 1.46 | -0.293 (inactive) | 0.292 (inactive) | 0.593 (inactive) | 3.05 | -0.784 (inactive) | 0.266 | -0.0526 | 1.1 | 0.11 | 1.41 | 0.45 | 1.09 | 0.243 (inactive) | 0.781 | -0.157 | -0.0637 | 0.71 | -0.541 | 0.477 |
| C#C[C@@H](CC)O[Si](C#CCCCC#N)(C(C)C)C(C)C | 1.12 | -13.2 (active) | -20.1 (active) | -3.15 (inactive) | 2.2 | 0.619 (inactive) | -0.0257 | -0.298 | 0.398 | -0.128 | 0.329 | 0.155 | -0.0862 | -0.196 (inactive) | -0.232 | -0.021 | -0.405 | -0.669 | -0.277 | 0.573 |
| [N-]=[N+]=Nc1ccccc1C[C@]1(C(=O)O)N=C(c2ccc(OCCCO)cc2)O[C@H]1c1ccccc1 | 1.34 | 3.9 (inactive) | 0.888 (inactive) | 0.712 (inactive) | 3.11 | 0.464 (inactive) | 0.0116 | -0.0597 | 0.703 | -0.0828 | 1.71 | 0.336 | 0.724 | -0.918 (inactive) | 0.143 | 0.0096 | -0.839 | 0.195 | -0.689 | 0.86 |
| Cc1cccc([C@H]2C[C@H]3C(I)=C[C@@H]2C(=O)[C@]32CO2)c1 | -0.614 | -2.5 (inactive) | -20.2 (active) | -2.15 (inactive) | -0.842 | -0.2 (inactive) | 0.0735 | 0.461 | -0.0085 | -0.108 | -0.636 | -0.251 | 0.154 | -1.48 (inactive) | 0.575 | -0.499 | -0.0512 | 0.445 | 0.125 | 1.03 |
| CC(C)c1ccc(NN2C(C(O)Cc3ccccc3)C=CC3C(=O)N(c4ccccc4)C(=O)C32)cc1 (stereo not given) | 1.48 | -0.619 (inactive) | -0.699 (inactive) | 0.844 (inactive) | 3.51 | -1.36 (inactive) | 0.388 | 0.294 | 1.07 | 0.205 | 0.587 | 0.655 | 0.811 | -0.469 (inactive) | 0.932 | 1.04 | 0.399 | 1.26 | 0.241 | -0.323 |
| COCCOC(=O)N1C(=O)[C@@]2(c3cc(C#CC4(O)CCCCCC4)ccc31)[C@H](c1ccc(OCCO)cc1)N1[C@H](c3ccccc3)[C@H](c3ccccc3)OC(=O)[C@H]1[C@@H]2C(=O)Nc1nc2ccccc2s1 | 1.54 | 1.76 (inactive) | 1.05 (inactive) | 2.93 (inactive) | 1.57 | 0.11 (inactive) | 0.225 | 1.42 | 1.05 | 0.219 | 1.41 | 0.722 | 0.208 | 0.268 (inactive) | 1.05 | 0.522 | 0.538 | 1.33 | 0.559 | 0.308 |

Source: PubChem BioAssay
